About 79,000 compounds went through this panel and 15% of them were active in at least one assay; those are over-represented in the sample as a whole. The source made the active and inactive calls. Cut-off read from the data, not from the text of the source: active = growth inhibition above about 70%; inactive = the rest.
Test: NCI Yeast Anticancer Drug Screen. Data for the cln2 rad14 strain (AID 165);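 note: 0% = growth equal to vehicle treated cultures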
Conditions: S. cerevisiae cln2 rad14 strain, at 50.0 µM, active compounds read high
Protocol: Growth inhibition of yeast strains with defined genetic alterations is measured as a screen for potential anti-cancer activity. Selected strains with alterations in DNA damage repair or cell cycle control were exposed to compounds and growth inhibition was measured relative to vehicle treated controls. The strain used in this assay is cln2 rad14

Row | Structure (SMILES) | growth inhibition
1 | CCOC(=O)C(COS(C)(=O)=O)(COS(C)(=O)=O)C(=O)OCC | -2.05% (inactive)
2 | C=C(C)COc1ccc(C(C)(C)C)cc1 | 8.1% (inactive)
3 | CCN(C(C)=O)c1ccc([N+](=O)[O-])cc1 | -41.8% (inactive)
4 | COC(=O)c1ccc([N+](=O)[O-])c(C)c1 | -9.9% (inactive)
5 | Nc1cc(F)ccc1[N+](=O)[O-] | -26.2% (inactive)
6 | Nc1ccc2c(c1)Cc1cc(N)c(N)cc1-2 | -18.7% (inactive)
7 | S=C(NCc1ccccc1)N1CCC(CCCC2CCN(C(=S)NCc3ccccc3)CC2)CC1 | 6% (inactive)
8 | Cc1cc(Nc2ccc3c(c2)OCO3)c2cc3c(cc2n1)OCO3 | 3.8% (inactive)
9 | CC(=O)N(CCCCCCN(C(C)=O)C(C)=O)C(C)=O | -0.55% (inactive)
10 | Cc1ccc(S(=O)(=O)Oc2ccc3sc4c(CO)ccc(NCCN(C)C)c4c(=O)c3c2)cc1 | 21.6% (inactive)
11 | CCCCCCCCCc1ccc(OC(C)=O)cc1 | 98% (active)
12 | C=CCc1cc(OC)c(OC)c(OC)c1 | -6.6% (inactive)
13 | Cc1ccc(Cc2ccc(C)cc2)cc1 | 3% (inactive)
14 | CC(=O)C1C(=O)C(=O)N(c2ccc(Cl)c(Cl)c2)C1=O (stereo not given) | -14.4% (inactive)
15 | CC(C)N1CC(=O)N2CSCC2C1=O (stereo not given) | -6.85% (inactive)
16 | Cc1[nH]n(-c2ccccc2)c(=O)c1C=NC(=S)C(N)=S | -19.1% (inactive)
17 | O=[N+]([O-])c1ccc2[nH]c(=S)n(/C=C(/c3ccc(Cl)cc3Cl)S(=O)(=O)Cc3ccc(Cl)cc3Cl)c2c1 | 23.9% (inactive)
18 | Cc1ccc(NC(=O)c2ccccc2Cl)cc1 | -42% (inactive)
19 | C=CCOc1ccc(Cl)cc1Cl | 4.6% (inactive)
20 | c1ccc(Nc2ccccn2)nc1 | -87.8% (inactive)

Row | Structure (SMILES) | growth inhibition
21 | Nc1ccc(F)c(Cl)c1F | -24.8% (inactive)
22 | CCC(C)C1CCC(O)CC1 (stereo not given) | 21.5% (inactive)
23 | CCOC(=O)/C(O)=C(\C=N\C(=S)Nc1ccc(Cl)c(Cl)c1)C(=O)OCC | 6.65% (inactive)
24 | O=C(O)c1cc(I)ccc1O | -33.8% (inactive)
25 | CC(=O)/C(C)=N\OC(=O)Nc1ccccc1 | -7% (inactive)
26 | CS(=O)CC(=N\O)/C(CS(C)=O)=N\O (stereo not given) | -8.85% (inactive)
27 | CC(=O)Nc1ncc(S(=O)(=O)c2ccc([N+](=O)[O-])cc2)s1 | -7.55% (inactive)
28 | Clc1ccc(C(SCc2ccccc2)SCc2ccccc2)cc1 | -17.6% (inactive)
29 | CCCC(=O)CC(=O)c1ccccc1 | -13.6% (inactive)
30 | Oc1cc2ccccc2c(-c2c(O)c(O)cc3ccccc23)c1O | 83.6% (active)
31 | COc1cc(C(=O)NC(=S)NCc2ccncc2)cc(OC)c1OC | -11.2% (inactive)
32 | Cc1[nH]c(=S)[nH]c(=O)c1C | -3.4% (inactive)
33 | CC(C)c1ccccc1NC(=O)N1CCC(C(C)C)CC1 | -22.6% (inactive)
34 | CC(C)(C)CC1(C)NC(=O)NC1=O (stereo not given) | -58.2% (inactive)
35 | CC(=O)Nc1ccc(/C=C2\SC(=S)N(/C=C(\C(C)=O)C(N)=O)C2=O)cc1 | -0.8% (inactive)
36 | S=c1nc2[nH]c3ccccc3c2n[nH]1 | -7.3% (inactive)
37 | CCCCN(C=S)CCCC | 13.7% (inactive)
38 | O=C(NCc1ccccc1)c1cccc([N+](=O)[O-])c1 | -47% (inactive)
39 | COc1ccc(C)cc1NC(=O)SC(C)C | -5.2% (inactive)
40 | CN1CCCN(C(c2ccccc2)c2ccc(Cl)cc2)CC1 (stereo not given) | 19.9% (inactive)
